The values below come from PubChem BioAssay.

Broadly, the inhibition is the drop in the measured response relative to a control, in per cent.

Assay [1] can be described thus: inhibitors of TNFa-induced NFkB p65 translocation, primary screen, imaging, HUVEC, MLSMR starter and 10KST1 sets (AID 438;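 active = inhibition above 20% together with a positive visual image hit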;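 also: compound added about 3h40 before a 20 min TNFalpha stimulation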;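 as to inhibition: signal is the nuclear over cytoplasmic p65 intensity ratio per well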). The note with it: HUVEC TNFa-induced p65 nuclear translocation; cell count: measured here: nuclei count (cytotoxicity indicator), at 2.08 µM; inhibition: at 2 µM, stronger effect = higher value, 0% TNFa-plus-vehicle, 100% no-TNFa wells.
Assay [2] in a line: inhibitors of mutant huntingtin aggregation, primary screen, imaging, exon1htt(103Q)mCFP cells, high-content imaging (AID 483;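 active = visual image review flags a hit and inhibition of aggregation exceeds 20%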;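 also: compound exposure lasted 3 days before fixation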;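 as to nuclei count: percent of the per-plate median nuclei count of sample wells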). The following applies: exon1htt(103Q)mCFP cell line, aggregate imaging, at 2 µM; inhibition of aggregation: stronger effect = higher value; nuclei count: measured here: cell count, toxicity.
Assay [3] is described as follows: inhibitors of E-selectin induction by TNFa, primary screen, imaging, HUVEC, immunofluorescence, MLSMR starter and 10KST1 sets (AID 487;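 active = visually confirmed hit in the image check and inhibition above 20%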;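 as to inhibition: signal is fraction of cell area covered by stained E-selectin grains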;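 as to nuclei count: 100% = median nuclei count of all wells on the same plate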). The note with it: HUVEC TNFalpha-induced E-selectin immunofluorescence imaging, at 2 µM; inhibition: stronger effect = higher value; nuclei count: measured here: cell number, toxicity.
The target in assay [4] is Voltage-gated potassium channel subunit beta-2 (Rattus norvegicus) (UniProt P62483). The assay can be described thus: KvBeta enzyme negative modulators, primary screen, biochemical, NADPH fluorescence (AID 622;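 active = fluorescence slope higher than the sample average by over 3 SD, cut at about -0.22 in these data, passing the limit was not always enough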;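 also: slope of raw intensity against log time taken from 70 to 1610 s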). The following applies: recombinant KvBeta, 4-cyanobenzaldehyde reduction, at 10 µM, stronger effect = higher value.
Sequence of Voltage-gated potassium channel subunit beta-2 (Rattus norvegicus) (P62483 whole entry, looked up): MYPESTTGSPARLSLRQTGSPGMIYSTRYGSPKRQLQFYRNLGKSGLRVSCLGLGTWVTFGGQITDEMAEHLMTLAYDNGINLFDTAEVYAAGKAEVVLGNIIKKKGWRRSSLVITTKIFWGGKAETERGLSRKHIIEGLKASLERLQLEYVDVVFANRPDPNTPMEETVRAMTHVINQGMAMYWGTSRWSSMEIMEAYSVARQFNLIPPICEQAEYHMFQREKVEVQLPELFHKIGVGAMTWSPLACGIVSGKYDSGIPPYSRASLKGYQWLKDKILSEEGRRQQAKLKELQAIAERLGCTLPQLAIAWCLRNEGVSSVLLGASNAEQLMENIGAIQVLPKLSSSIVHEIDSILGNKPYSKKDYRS
For assay [5] the target is unchanged. The assay can be described thus: KvBeta positive modulators, primary screen, biochemical, NADPH fluorescence (AID 623;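 active = NADPH fluorescence slope more negative than the mean of all samples by about 3 SD, 99.7% confidence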;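 also: fluorescence intensity change per second fitted from 20 to 320 s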). The note with it: Recombinant KvBeta, NADPH fluorescence decrease slope, 10 min; at 10 µM; stronger effect = lower value.
In assay [6] the target is Alpha-2C adrenergic receptor (Homo sapiens) (UniProt P18825). In words: modulators of alpha2C/GIRK thallium flux, primary screen, cell-based, HEK293 alpha2C/GIRK1/2 (AID 624;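 active = fluorescence slope after compound addition differing from the mean of all screened samples at 99.7% confidence, in either direction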;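 also: slope of fluorescence ratio to pre-addition baseline per second over 15 to 24 s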). The following applies: thallium flux BTC fluorescence, at 10 µM, actives lie on both sides.
Sequence of Alpha-2C adrenergic receptor (Homo sapiens) (P18825 whole entry, looked up): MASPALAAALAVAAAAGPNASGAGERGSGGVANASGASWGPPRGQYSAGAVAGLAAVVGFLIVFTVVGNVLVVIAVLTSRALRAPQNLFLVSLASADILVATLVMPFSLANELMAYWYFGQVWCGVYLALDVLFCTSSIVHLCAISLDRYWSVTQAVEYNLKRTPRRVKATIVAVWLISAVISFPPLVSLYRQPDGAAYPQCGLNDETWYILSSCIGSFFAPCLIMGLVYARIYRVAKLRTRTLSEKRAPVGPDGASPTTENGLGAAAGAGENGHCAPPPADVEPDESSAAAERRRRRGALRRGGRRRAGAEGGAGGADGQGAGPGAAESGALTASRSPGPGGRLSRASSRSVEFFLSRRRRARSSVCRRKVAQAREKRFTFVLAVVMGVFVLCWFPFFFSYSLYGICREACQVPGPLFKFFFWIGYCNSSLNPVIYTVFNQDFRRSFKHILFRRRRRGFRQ
Assay [7] can be described thus: inhibitors of Sendai virus-induced IRF3 signaling, primary screen, TLR/RLR signaling modifier project, cell-based, Sendai virus stimulus, luciferase, 10K MLSCN set (AID 602276;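 active = inhibition at or above 50% at 10 µM; inactive = inhibition below 50%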;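 also: firefly luciferase from ISG56 promoter only with Renilla not read in this screen; 0% = Sendai virus plus DMSO and 100% = medium plus DMSO without virus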). The following applies: HEK293 RL24 IRF3 luciferase reporter, at 10 µM, stronger effect = higher value. (In general: A reporter such as luciferase makes a cellular process visible.)
The nature of assay [8]: inhibitors of poly I:C-induced TLR3 signaling, primary screen, cell-based, poly I:C stimulus, luciferase, 10K MLSCN set (AID 602277). The note with it: HEK293-TLR3 RL24 IRF3 luciferase reporter, at 10 µM, stronger effect = higher value.

The source made the active and inactive calls.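 The calls were made as follows, unless noted: active = inhibition of the reporter signal at or above 50%; inactive = inhibition below 50%.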

Take `Cc1cc(C)cc(NC(=O)CCNS(=O)(=O)c2ccc3c(c2)oc(=O)n3C)c1`: in assay [1], the cell count was found to be 755. The inhibition in assay [1] was -14.1% (inactive); in assay [3], -79.9% (inactive); in assay [7], 20.7% (inactive); in assay [8], 22.7% (inactive). In addition, in assay [2], the inhibition of aggregation is -14.6% (inactive). In addition, the figures for the nuclei count in assay [2] and in assay [3] were 120% and 100%, respectively. Besides, in assay [4], the fluorescence slope was -0.601 (inactive). Besides, the NADPH fluorescence slope in assay [5] is -3.2e-05 (inactive). The slope in assay [6] is 0.00584 (inactive).

Consider `O=C(CSc1ncnc2nc[nH]c12)c1ccc(Cl)cc1`, for which, in assay [1], the cell count worked out at 728. In addition, the inhibition was -12.4% (inactive) in assay [1], 5.4% (inactive) in assay [3], -2.82% (inactive) in assay [7] and -23.1% (inactive) in assay [8]. Further, the inhibition of aggregation in assay [2] was 9.4% (inactive). Besides, the nuclei count was found to be 101% in assay [2] and 95% in assay [3]. The fluorescence slope in assay [4] was -0.5 (inactive). Besides, in assay [5], the NADPH fluorescence slope is -1.4e-05 (inactive). In addition, the slope in assay [6] is 0.00583 (inactive).

Consider `COc1ccc(N2CCN(C(=O)C(C)(C)Oc3ccc(Cl)cc3)CC2)cc1`, for which the cell count in assay [1] is 651. The inhibition in assay [1] is 5.8% (inactive); in assay [3], 0% (inactive); in assay [7] it was 2.83% (inactive); in assay [8], 28.4% (inactive). In addition, the inhibition of aggregation in assay [2] is 4.4% (inactive). In addition, the nuclei count in assay [2] came to 96.2%; in assay [3], 111%. The fluorescence slope in assay [4] was -0.564 (inactive). Besides, the NADPH fluorescence slope in assay [5] is -4.3e-05 (inactive). The slope in assay [6] was 0.00674 (inactive).

Consider `CCCCN=CC1=C(O)C(C(=O)OC)C(C)(C)CC1=O` (centres undefined), for which the cell count in assay [1] was 390. Moreover, the inhibition in assay [1] is -4.3% (inactive); in assay [3], -21.7% (inactive); in assay [7], -0.949% (inactive); in assay [8], -9.49% (inactive). For the same compound, the inhibition of aggregation in assay [2] was 10.6% (inactive). In addition, the nuclei count in assay [2] was 106%; in assay [3], 123%. For the same compound, the fluorescence slope in assay [4] is -0.392 (inactive). Further, in assay [5], the NADPH fluorescence slope was -6.2e-07 (inactive). The slope in assay [6] was 0.0055 (inactive).

As to `Cc1nc2scc(-c3ccco3)c2c(=O)n1/N=C/N(C)C`, the cell count in assay [1] is 453. Also, the inhibition is -4.8% (inactive) in assay [1], -35.6% (inactive) in assay [3], -2.39% (inactive) in assay [7] and 3.07% (inactive) in assay [8]. For the same compound, the inhibition of aggregation in assay [2] is -22.8% (inactive). The values for the nuclei count in assay [2] and in assay [3] were 86.6% and 116%, respectively. Besides, the fluorescence slope in assay [4] is -0.342 (inactive). Also, the NADPH fluorescence slope in assay [5] is -6.4e-05 (inactive). For the same compound, in assay [6], the slope is 0.00533 (inactive).

For `COC(=O)CSc1nnc(-c2ccncc2)o1`, the cell count in assay [1] turned out to be 366. In addition, the inhibition in assay [1] is -6.8% (inactive); in assay [3] it was -16.8% (inactive); in assay [7], 6.97% (inactive); in assay [8], 32.3% (inactive). The inhibition of aggregation in assay [2] is -4.1% (inactive). Moreover, the nuclei count was found to be 94.2% in assay [2] and 106% in assay [3]. Besides, in assay [4], the fluorescence slope was -0.46 (inactive). For the same compound, in assay [5], the NADPH fluorescence slope is -4.6e-05 (inactive). Moreover, in assay [6], the slope was 0.00309 (inactive).

As to `CCOC(=O)c1cc2sc(C)cc2n1CC(=O)Nc1cccc(C)c1C`, in assay [1], the cell count came to 556. The inhibition in assay [1] is 7.5% (inactive); in assay [3], -44.9% (inactive); in assay [7], -2.4% (inactive); in assay [8], 12.7% (inactive). Moreover, in assay [2], the inhibition of aggregation is 23.7% (inactive). Moreover, the nuclei count was determined as 109% in assay [2] and 116% in assay [3]. In assay [4], the fluorescence slope is -0.342 (inactive). In addition, in assay [5], the NADPH fluorescence slope was -3.2e-05 (inactive). Moreover, the slope in assay [6] was 0.00758 (inactive).

Regarding `CCc1nnc2n1N=C(c1ccc(-c3ccc(Cl)cc3Cl)o1)CS2`, the cell count in assay [1] was 480. Further, the inhibition in assay [1] is 3.3% (inactive); in assay [3], -6.7% (inactive); in assay [7], 6.74% (inactive); in assay [8], 10.2% (inactive). Moreover, the inhibition of aggregation in assay [2] is -48.4% (inactive). Also, the nuclei count in assay [2] was determined as 102%; in assay [3] it was 105%. Besides, the fluorescence slope in assay [4] was -0.607 (inactive). Also, the NADPH fluorescence slope in assay [5] is 1.7e-05 (inactive). For the same compound, the slope in assay [6] is 0.00636 (inactive).

Consider `Cc1cc(C)nc(NC2=NCC(=O)N2c2ccccc2Br)n1`, for which, in assay [1], the cell count came out at 899. Moreover, the inhibition is -1.7% (inactive) in assay [1], -29.3% (inactive) in assay [3], 17.3% (inactive) in assay [7] and 40.3% (inactive) in assay [8]. Further, the inhibition of aggregation in assay [2] was -2.1% (inactive). Besides, the nuclei count in assay [2] was 92.9%; in assay [3], 115%. Further, the fluorescence slope in assay [4] is -0.4 (inactive). For the same compound, the NADPH fluorescence slope in assay [5] is 9.8e-06 (inactive). Moreover, the slope in assay [6] is 0.00564 (inactive).

Turning to `COc1cc2c(cc1OC)C(C)N(C(=O)Cn1ncc3c1-c1ccccc1OC3)CC2` (centres undefined), the cell count in assay [1] was determined as 697. Moreover, the inhibition was -4.8% (inactive) in assay [1], -39.6% (inactive) in assay [3], 7.96% (inactive) in assay [7] and 17.3% (inactive) in assay [8]. Further, in assay [2], the inhibition of aggregation was -21.5% (inactive). For the same compound, the results for the nuclei count in assay [2] and in assay [3] were 114% and 117%, respectively. In addition, in assay [4], the fluorescence slope was -0.587 (inactive). In addition, the NADPH fluorescence slope in assay [5] is -3.4e-05 (inactive). In addition, in assay [6], the slope was 0.008 (inactive).

For the compound `O=C(Nc1ccccc1N1CCOCC1)c1ccc2ccccc2n1`, in assay [1], the cell count came out at 589. For the same compound, the inhibition is -21.6% (inactive) in assay [1], 17.1% (inactive) in assay [3], -13.5% (inactive) in assay [7] and -46% (inactive) in assay [8]. In assay [2], the inhibition of aggregation is -18.1% (inactive). Also, the nuclei count in assay [2] was determined as 92.8%; in assay [3], 94.6%. Also, in assay [4], the fluorescence slope was -0.39 (inactive). In addition, in assay [5], the NADPH fluorescence slope was -4.7e-05 (inactive). Further, in assay [6], the slope is 0.00386 (inactive).

On to `O=C(CN1CCCCCC1)OCCN=C1NS(=O)(=O)c2ccccc21`, for which the cell count in assay [1] was 384. Besides, the inhibition in assay [1] was -1.9% (inactive); in assay [3], -187% (inactive); in assay [7] it was 9.82% (inactive); in assay [8], 8.03% (inactive). The inhibition of aggregation in assay [2] was -3.1% (inactive). In addition, the nuclei count in assay [2] was 62.4%; in assay [3] it was 133%. For the same compound, the fluorescence slope in assay [4] is -0.599 (inactive). The NADPH fluorescence slope in assay [5] is -6.1e-06 (inactive). In addition, the slope in assay [6] was 0.00669 (inactive).

As to `Cc1cccc(N2CCN(C(=O)C3CCCN(S(=O)(=O)c4cnc[nH]4)C3)CC2C)c1` (centres undefined), the cell count in assay [1] turned out to be 387. Also, the inhibition was 1.7% (inactive) in assay [1], -11.9% (inactive) in assay [3], 6.53% (inactive) in assay [7] and 17.4% (inactive) in assay [8]. The inhibition of aggregation in assay [2] is -14% (inactive). Moreover, the nuclei count came to 107% in assay [2] and 122% in assay [3]. The fluorescence slope in assay [4] was -0.438 (inactive). The NADPH fluorescence slope in assay [5] was 1.5e-05 (inactive). In addition, the slope in assay [6] was 0.00647 (inactive).

With `C=CCn1c(-c2ccccc2)c[nH]c1=S`, the cell count in assay [1] stood at 544. The inhibition in assay [1] was -9.5% (inactive); in assay [3], 8.5% (inactive); in assay [7] it was -33.4% (inactive); in assay [8] it was -112% (inactive). In addition, the inhibition of aggregation in assay [2] was -9.3% (inactive). Besides, the nuclei count in assay [2] was found to be 112%; in assay [3], 101%. Also, the fluorescence slope in assay [4] was -0.61 (inactive). Further, the NADPH fluorescence slope in assay [5] was -4.2e-05 (inactive). In addition, the slope in assay [6] is 0.00665 (inactive).
